# Sm TGR block = inhibitors of Schistosoma mansoni thioredoxin glutathione reductase. purified TGR, DTNB reduction, TNB absorbance 405 nm. Potency, µM (highest dose often 114 µM), most hits filed as inhibitors. actives 3% (n = 360,000). AID 485364; note: nearly all actives have a fitted effect of over 60% in size
#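 First, TGR (20 nM dispensed) and NADPH were mixed with compound. Second, a 15 min room-temperature incubation followed. Third, further NADPH and then DTNB were added to start the reaction. Finally, TNB absorbance was monitored kinetically.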
# SARS PLpro yeast-1 = SARS-CoV PLP inhibition in yeast; S. cerevisiae expressing SARS-CoV PLpro, growth rescue; Potency, µM (top dose mostly 32.9 µM), hits mostly activators; actives 0.19% (n = 330,000); AID 485353; calls by dose curve; note: nearly all actives have a fitted effect of over 55% in size
# RE007 growth inh = less growth of the S. pombe RE007 Vpr strain; S. pombe RE007 Vpr strain, BacTiter-Glo ATP luminescence, 24 h; Potency, µM (highest dose often 92.2 µM), most hits filed as inhibitors; actives 0.21% (n = 360,000); active = well fitted falling curve with a large enough effect; inconclusive = small, poorly fitted or top-dose-only effect; inactive = no such curve, though single readings can be large or run the other way; note: nearly all actives have a fitted effect of over 50% in size
#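 Fission yeast strain RE007, carrying one chromosomally integrated HIV-1 vpr copy, was seeded at OD 0.01 in PMG+AL medium with 23 nL pinned compound. After 24 h at 30 °C and 99% humidity, viability was read by BacTiter-Glo luminescence.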
# AmpC inh detg = inhibitors of E. coli AmpC beta-lactamase with detergent; AmpC hydrolysis of nitrocefin, absorbance 480 nm, 0.01% Triton; Potency, µM (doses to about 114 µM), usual class: inhibitors; P00811; actives 0.041% (n = 370,000); note: nearly all actives have a fitted effect of over 25% in size
# Target sequence (P00811 whole entry, looked up): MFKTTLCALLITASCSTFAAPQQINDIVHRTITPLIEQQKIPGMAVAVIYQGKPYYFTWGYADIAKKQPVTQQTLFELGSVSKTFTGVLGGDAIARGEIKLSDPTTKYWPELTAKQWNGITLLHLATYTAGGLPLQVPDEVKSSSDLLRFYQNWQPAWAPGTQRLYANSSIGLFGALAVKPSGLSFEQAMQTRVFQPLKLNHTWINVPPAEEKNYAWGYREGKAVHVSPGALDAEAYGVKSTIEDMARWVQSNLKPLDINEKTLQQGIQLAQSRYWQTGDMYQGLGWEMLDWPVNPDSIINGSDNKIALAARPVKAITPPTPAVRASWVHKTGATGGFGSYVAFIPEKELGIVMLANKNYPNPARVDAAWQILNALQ
#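 AmpC (5.3 nM in the dispensed reagent) in 20 mM phosphate pH 7.0 with 0.01% (detergent screen) or 0.0001% Triton X-100 was preincubated with compounds for 15 min at room temperature. Nitrocefin was then added from an 800 uM solution, and hydrolysis was followed at 480 nm.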
# TbPYK inhibitor = T. brucei pyruvate kinase inhibition; Q57TT1; TbPYK enzyme, Kinase-Glo Plus ATP luminescence, 45 min; Potency, µM (top dose mostly 76.8 µM), actives largely listed as inhibitors; actives 0.12% (n = 410,000); AID 624173; note: nearly all actives have a fitted effect of over 50% in size
#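 Screened from lowest to highest concentration, compounds were pinned into TbPYK/substrate mixtures, and ADP (130 uM final) was added. Plates sat at room temperature for 45 min prior to Kinase-Glo Plus detection by luminescence.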
# AmpC no deterg = blocks E. coli AmpC beta-lactamase in detergent-free assay; AID 485341; Potency, µM (top dose mostly 57.1 µM), most hits filed as inhibitors; AmpC nitrocefin hydrolysis, absorbance 480 nm, 0.0001% Triton; actives 0.52% (n = 330,000); P00811; note: nearly all actives have a fitted effect of over 20% in size
#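 AmpC (5.3 nM in the dispensed reagent) in 20 mM phosphate pH 7.0 with 0.01% (detergent screen) or 0.0001% Triton X-100 was preincubated with compounds for 15 min at room temperature. Nitrocefin was then added from an 800 uM solution, and hydrolysis was followed at 480 nm.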
# SARS PLpro yeast-2 = Inhibits SARS-CoV PLP in yeast, hit validation; shares compounds with SARS PLpro yeast-1; yeast expressing SARS-CoV PLpro, growth phenotype rescue; calls only; actives 19% (n = 1,000); AID 652038; call rule not given here
# Hits are given with their value; . = inactive; ? = inconclusive; / = no result given; + = active, no number. In the library only some 3.3% were active in any assay of this set; here they are far more common. Unless noted, calls come from the whole dose curve; as a rule, active = well fitted curve in the direction sought with a large enough effect; inconclusive = small, poorly fitted or top-dose-only effect, or another doubt; inactive = no such curve, though single readings can be large; an effect the other way counts as inactive or inconclusive.
SMILES,Sm TGR block,SARS PLpro yeast-1,RE007 growth inh,AmpC inh detg,TbPYK inhibitor,AmpC no deterg,others
COc1ccc(C)cc1NC(=O)CN(C)S(=O)(=O)c1cnc[nH]1,.,?,.,.,.,.,SARS PLpro yeast-2=.
CCOC(=O)C1CCN(CCC(=O)Nc2ccccc2OC)CC1,.,/,/,.,.,/,
COc1cc(NC(=O)C2CCC(CNc3c(N4CCC(C)CC4)c(=O)c3=O)CC2)cc(OC)c1 (stereo not drawn),.,.,.,?,.,.,
OC1CCN(Cc2ccc3ccccc3c2)CC1,.,.,.,.,.,.,
CN1CCN(c2nc3c(S(=O)(=O)c4ccc(Br)cc4)nnn3c3ccsc23)CC1,.,/,/,.,.,/,
Cc1cccc(-n2nc3c(c2NC(=O)c2ccco2)CS(=O)C3)c1C (stereo not drawn),.,.,.,.,.,.,
Cn1c(=O)c(C(=O)NNC(=O)c2cccc(Cl)c2)c(O)c2ccccc21,.,.,12.6µM,.,.,.,
C=C1C(=O)CC2=C1[C@](Cc1ccc(F)cc1)(C(=O)OC)N(C(=O)c1ccccc1)C2,/,/,.,/,.,/,
Cc1cc2ccccc2n1CCNC(=O)c1ccc(Br)o1,13µM,.,.,.,.,.,
Cc1cccnc1Sc1c([N+](=O)[O-])ncn1C,.,.,.,.,.,.,
CCCc1cc(C(=O)Nc2c(C)nn(Cc3ccc(Cl)c(Cl)c3)c2C)no1,.,/,/,.,.,/,
Cc1ncc(C[n+]2csc(C)c2C)c(N)n1,25µM,.,.,.,.,.,
Cc1ccccc1NCc1ccc(O)c2ncccc12,.,?,.,.,.,.,SARS PLpro yeast-2=+
Cc1ccc(/C=C/C(=O)OCC(=O)Nc2cccc(S(=O)(=O)N(C)C)c2)o1,?,3.16µM,.,?,.,.,SARS PLpro yeast-2=.
COc1ccc2cc(/C=C/C(=O)c3ccco3)c(Cl)nc2c1,45µM,.,/,.,/,.,
Cc1ccc(Nc2nc(NCCCN3CCOCC3)nc(N)c2[N+](=O)[O-])cc1,.,?,.,.,.,.,SARS PLpro yeast-2=.
CCOc1ccc(/C=C2\SC(=O)N(CCNC(=O)C3COc4ccccc4O3)C2=O)cc1OC (stereo not drawn),35µM,.,.,.,.,.,
O=C(O)c1cccc2c1NC(C(=O)O)C1CC(Sc3ccccc3[N+](=O)[O-])C(Cl)C21 (stereo not drawn),?,.,.,40µM,.,.,
COc1ccc(NC(=O)Cn2nnc(C(=O)NCc3ccccc3Cl)c2N)cc1Cl,.,/,/,.,.,/,
O=C(CCC(=O)c1cccs1)NNC(=O)c1cccc(Cl)c1,.,.,.,?,.,.,
NC(=O)c1nsc(C(=O)N(c2ccc(F)cc2)C(C(=O)NCC2CCCO2)c2c[nH]c3ccccc23)c1N (stereo not drawn),25µM,.,.,.,.,.,
Cc1ccc(NC2=CC(=O)C(=O)c3ccccc32)cc1,.,.,?,.,.,.,
Cc1ncc(CO)c(/C=N/NC(=S)Nc2ccc(F)cc2)c1O,.,5.62µM,.,?,?,.,SARS PLpro yeast-2=.
Fc1ccccc1NC(=S)NCCc1cccc(Cl)c1,.,.,.,.,.,.,
CCCCCCOC(=O)C(C#N)c1nc2ccccc2nc1N1CCN(C)CC1 (stereo not drawn),.,?,.,?,.,.,SARS PLpro yeast-2=.
SMILES,Sm TGR block,SARS PLpro yeast-1,RE007 growth inh,AmpC inh detg,TbPYK inhibitor,AmpC no deterg,others
Cc1ccc(NC(=O)Cn2c(=O)n(Cc3nc(C)no3)c(=O)c3cc4c(cc32)OCO4)c(C)c1,.,/,/,.,.,/,
Cc1ccc2nc(Cl)c(/C=C/C(=O)c3ccco3)cc2c1,?,.,.,.,.,.,
O=C(CN1CCN(c2ncccn2)CC1)Nc1ccccc1-n1cccc1,.,14.1µM,.,.,.,.,SARS PLpro yeast-2=.
Cc1ccc(S(=O)(=O)NCCC(=O)NCc2ccc3c(c2)OCO3)cc1C,.,15.8µM,.,?,.,.,SARS PLpro yeast-2=.
COc1ccc(N(CC(=O)Nc2nccs2)S(=O)(=O)c2c(C)nn(C)c2C)cc1,.,?,.,?,.,.,SARS PLpro yeast-2=.
Cc1ccc(CN(C(=O)COc2c(C)cccc2C)C2CCS(=O)(=O)C2)o1 (stereo not drawn),.,/,/,.,.,/,
CCN(c1ccccc1)S(=O)(=O)c1ccc(NC(=O)c2nc(SC)ncc2Cl)cc1,.,/,/,.,.,/,
O=C(CN1CCN(c2ccc(F)cc2)CC1)c1cccs1,14.1µM,.,.,.,.,.,
COc1ccc(CC2C(=O)NC(=O)NC2=O)c(OC)c1,50µM,.,.,.,.,.,
Cc1ccc(/C=C/C(=O)Nc2ccc([N+](=O)[O-])cc2)o1,16µM,.,.,.,?,.,
CCc1ccc(CNC(=O)c2ccc3nc(C(C)C)oc3c2)cc1,.,/,/,.,.,/,
COc1nc(Nc2ccc(C(C)C)cc2)nc(OC)n1,.,?,.,?,.,.,SARS PLpro yeast-2=.
Cn1cc(C(=O)NCCc2ccccc2)c(=O)c2cc(S(=O)(=O)N3CCCCCC3)ccc21,.,/,/,.,.,/,
Cc1cccc(NC(=O)NNS(=O)(=O)c2ccc(F)cc2)c1,.,.,.,.,.,.,
COc1cc(NC(=O)Cn2ccsc2=N)c(C)cc1[N+](=O)[O-],.,.,.,.,.,.,
O=C1C(Cl)=C(Nc2ccc(O)cc2)C(=O)c2ccccc21,2.2µM,.,.,.,.,.,
O=C(NCCCN1CCCCCC1)c1ccc2c(c1)sc1nc(-c3ccccc3)cn12,.,/,/,.,.,/,
NC(=O)c1ccc(C(=O)Nc2ccc([As](=O)(O)O)cc2)cc1,45µM,.,/,.,/,.,
O=C(c1[nH]ncc1-c1ccccc1)C1CO1 (stereo not drawn),?,.,.,.,.,.,
CCCCOc1ccc(C2c3c(oc4ccccc4c3=O)C(=O)N2c2nc(C)c(C(=O)OCC)s2)cc1OC (stereo not drawn),.,/,/,.,.,/,
CC(C)CCNC(=S)Nc1ccccc1F,.,?,.,.,.,.,SARS PLpro yeast-2=+
CC(=O)Nc1ccc(NC(=O)C(C)OC(=O)c2c(NC(C)=O)sc(C)c2C)cc1 (stereo not drawn),.,?,.,.,.,.,SARS PLpro yeast-2=.
Cc1cc(O)c(C(C[N+](=O)[O-])c2ccc(Cl)cc2Cl)c(=O)o1 (stereo not drawn),50µM,.,.,.,.,.,
Cc1cccc(NC(=O)CN(C)S(=O)(=O)c2cnc[nH]2)c1,.,.,.,.,.,.,
O=C(O)/C=C/C(=O)Nc1ccc(Oc2ccccc2)cc1,.,.,.,.,.,.,
COc1cc(/C=C2/C(=O)NC(=O)N(c3ccccc3)C2=O)ccc1O,?,.,.,.,?,.,
CNC(=S)Nc1ccc(C(N)=O)cc1,40µM,.,.,.,.,.,
Cc1ccc(CCNc2nc3c(S(=O)(=O)c4ccccc4)nnn3c3ccsc23)cc1,32µM,/,/,.,.,/,

# From PubChem BioAssay
